{
  "source": "PubChem BioAssay (NCATS)",
  "note": "Results filed as inconclusive are left out. Calls of active or inactive are those of the source. The call rests on the fitted dose curve; in most records, active means well fitted inhibition curve with a large enough effect; inconclusive means small, poorly fitted or top-dose-only effect; inactive means flat fitted curve, though single readings scatter. Potency means the concentration at half of the fitted maximal effect.",
  "data": [
    {"assay": "Cytometry Cell-Based qHTS for Inhibitors of the mTORC1 Signaling Pathway in MEF cells (AID 2668);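 on activity change, negative = inhibition: Tsc2-/- p53-/- mouse embryonic fibroblasts stably re-expressing wild-type Tsc2; percent cells positive for phospho-rpS6 Ser235/236 relative to propidium iodide stain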", "conditions": "mTORC1 pathway readout; series mostly up to 38.3 µM; activity change, negative = inhibition: at the top concentration", "description": "NIH Molecular Libraries Probe Production Centers Network [MLPCN]\nNIH Chemical Genomics Center [NCGC]\nAssay Submitter (PI): Blenis, John; Hoffman, Greg; Harvard University\nNCGC Assay Overview: The mammalian target of rapamycin (mTOR) is an intracellular serine/threonine kinase Aberrant regulation of mTOR signaling plays a causative role in a number of human diseases, including cancer, benign tumors such as lymphangioleiomyomatosis (LAM) and Tuberous Sclerosis Complex (TSC), and metabolic diseases such as diabetes and obesity. This project aims to identify inhibitors of ribosomal protein S6 (rpS6) phosphorylation. The phosphorylation of rpS6 is a key event downstream of mTOR activation. The assay uses a phospho-specific antibody of phospho-rpS6 to detect inhibitors of mTOR activation. Mutations in the Tsc1 and Tsc2 genes are the underlying genetic lesions responsible for TSC, causing constitutive activation of the mTORC1 pathway and leading to profound effects on cell metabolism. Aberrant metabolism in cancer has recently received significant attention as a target to develop therapeutic agents in the treatment of cancer.1 As Tsc2-/- cells have lost the ability to respond to energy and growth factor deprivation, these cells are unable to properly down regulate cellular biosynthetic processes in response to metabolic stress, and are thus extremely sensitive to glucose deprivation-induced death.2 A central goal of this project is to explore the unique cell survival and metabolic properties of cells with Tsc1 or Tsc2 by screening for compounds that selectively target the Tsc2-/- MEFs by screening both Tsc2-/- and WT MEF cell lines. We hope to better understand these aspects of TSC physiology in order to exploit them for therapeutic benefit.\nNCGC Acumen Assay Protocol:\nFor quantitative high throughput analysis of mTORC1 signaling, we developed a cell-based assay for immuno-fluorescence based detection of rpS6 phosphorylation on the Acumen Explorer that will be used a platform for the primary small molecule screen. Mouse embryonic fibroblasts (MEFs) are cultured in 1536-well plates using DMEM + 10% FBS. Twenty-four hrs after plating, test compounds (solubilized in DMSO) are delivered and incubated with the cells for 24 hrs at 37 degree Celsius. Following the incubation, media with compound is aspirated and the cells are fixed in 4% paraformaldehyde (PFA) containing PBS + 0.2% TX-100. Next, PFA is aspirated, cells are washed two times with PBS plus 0.2% TX-100 and the cells are blocked for 1 hr at room temperature (blocking buffer: LiCOR Blocking Buffer plus 0.2% TX-100). This is followed by aspiration and staining with Alexa-488 conjugated-phospho-rpS6 Ser235/236 antibody for 2 hours at room temperature (Cell Signaling Technology # 4803, 1:50 dilution in blocking buffer). Cells are washed two times with PBS plus 0.2% TX-100, and stained with 10 uM propidium iodide (PI) for 20-25 minutes for cell number measurement (1:500 dilution of Hoescht staining is also added for IN Cell imaging). The plates are scanned on the Acumen Explorer laser scanning instrument (TTP Labtech) using the 488nm laser for simultaneous excitation of the Alexa-488 and PI. The fluorescence emission from the Alexa-488 conjugated rpS6 phospho-235/236 antibody staining is selected using a […] band pass filter. Fluorescence emission from the PI stain is selected using a 575-640 nm band pass filter. The normalized phospho-S6 staining is calculated as the ratio of the integrated Alexa 488 intensity divided by the integrated PI intensity for the single concentration rapamycin control (7.5 nM) and DMSO columns. […] Inhibition of the pathway is defined based on the normalized phospho-S6 intensity in rapamycin treated cells. […]", "values": [
      {"smiles": "C[C@H](Cc1ccccc1)Nc1ncnc2c1ncn2[C@@H]1O[C@H](CO)[C@@H](O)[C@H]1O", "activity change, negative = inhibition": "-8.52% (inactive)"},
      {"smiles": "O=C1c2ccccc2C(=O)c2c(NCCc3ccc(O)cc3)ccc(NCCc3ccc(O)cc3)c21", "Potency": "4.65 µM (active)"},
      {"smiles": "CN1C2CCCC1CC(NC(=O)c1nn(C)c3ccccc13)C2", "note": "(stereo not given)", "activity change, negative = inhibition": "11.9% (inactive)"},
      {"smiles": "N#C/C(=C\\c1ccc(O)c(O)c1)C(=O)Nc1ccccc1", "activity change, negative = inhibition": "-14.1% (inactive)"},
      {"smiles": "Cc1cccc(/C=C/c2ccccc2)n1", "activity change, negative = inhibition": "9.57% (inactive)"},
      {"smiles": "CCc1ccc(/C=C2/SC(=S)NC2=O)cc1", "activity change, negative = inhibition": "-1.15% (inactive)"},
      {"smiles": "Nc1c(S(=O)(=O)O)cc(Nc2ccc(Nc3nc(Cl)nc(Nc4ccc(S(=O)(=O)O)cc4)n3)c(S(=O)(=O)O)c2)c2c1C(=O)c1ccccc1C2=O", "activity change, negative = inhibition": "9.57% (inactive)"},
      {"smiles": "C1CCC(N=C(NC23CC4CC(CC(C4)C2)C3)N2CCOCC2)CC1", "activity change, negative = inhibition": "-29.9% (inactive)"},
      {"smiles": "N.N.O=C(O)C1(C(=O)O)CCC1.[Pt+2]", "activity change, negative = inhibition": "1.43% (inactive)"},
      {"smiles": "CC[N+](CC)(CC)CC", "activity change, negative = inhibition": "-5.33% (inactive)"}
    ]}
  ]
}
